Assay results: PubChem BioAssay (NCI)
About 79,000 compounds went through this panel and 15% of them were active in at least one assay; those are over-represented in the sample as a whole. Activity calls are given as the source filed them. Rule as the data show it: active = growth inhibition above about 70%; inactive = the rest.

Experiment: NCI Yeast Anticancer Drug Screen. Data for the mgt1 strain (AID 153)
Conditions: S. cerevisiae mgt1 mutant growth inhibition; at 3.7 µM; hits give high values
Procedure, shortened: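 Genetically defined yeast (mgt1) treated with compound; inhibition of growth expressed against vehicle-treated controls.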

| Structure (SMILES) | growth inhibition |
| --- | --- |
| COc1ccc(/C=C2\CCc3ccccc3C2=O)cc1OC | 5% (inactive) |
| O=Cc1ccccc1B(O)O | 2% (inactive) |
| CC(=O)CC[N+](C)(C)C | -21% (inactive) |
| O=C(O)[C@H]1[C@@H](C2CCCCC2)O[C@@H](C2CCCCC2)O[C@H]1C(F)(F)F | -4% (inactive) |
| CCCCOc1ccc(Nc2c3ccccc3nc3ccccc23)cc1 | -13% (inactive) |
| N#C/C(=C1C=C/C(=N\O)C(Cl)=C\1)c1ccccc1 | 1% (inactive) |
| COc1ccc(C(=O)OCCc2ccccc2)cc1 | -3% (inactive) |
| Cc1c2ccncc2c(C)c2c1oc1ccccc12 | 6% (inactive) |
| CCCC#CCOC(=O)c1cc([N+](=O)[O-])cc([N+](=O)[O-])c1 | 86% (active) |
| Nc1nc(Nc2ccccc2)nc(Nc2ccccc2)n1 | -7% (inactive) |
| COc1ccc(/C=C2\S/C(=N/Nc3nc(-c4ccccc4)cs3)NC2=O)cc1OC | 97% (active) |
| CC(O)CN1C(=O)c2cccc3cc([N+](=O)[O-])cc(c23)C1=O (stereo unspecified) | 4% (inactive) |
| Cn1c(COc2ccc(/C=N/NC(=O)CCC(=O)N/N=C/c3ccc(OCc4c[n+]5ccccc5n4C)cc3)cc2)c[n+]2ccccc12 | 3% (inactive) |
| COC1=C(N=[N+]=[N-])C(=O)c2ncccc2C1=O | 7% (inactive) |
| CCN(CC)c1ccc(N=Nc2cc(S(=O)(=O)O)ccc2O)c(O)c1 | -9% (inactive) |
| O=C1C(C(O)(C(F)(F)F)C(F)(F)F)CCC1C(O)(C(F)(F)F)C(F)(F)F (stereo unspecified) | 2% (inactive) |
| CN(C)CCNC(=O)c1cccc2nc3c(ccc4ccccc43)nc12 | -1% (inactive) |
| CCC(C)/C(C)=N/NC(N)=O (stereo unspecified) | -2% (inactive) |
| Nc1c([N+](=O)[O-])cc2c3c(cccc13)CC2 | 18% (inactive) |
| CC1=Cc2ccc(C)cc2C(=O)C1=O | 42% (inactive) |
| C=Cc1c(C)c(O)cc2c1-c1ccc(O)c(C)c1CC2 | -1% (inactive) |
| NCC(O)CSCc1ccc(Cl)cc1 (stereo unspecified) | -2% (inactive) |
| C[n+]1c(-c2ccc(NC(=O)c3ccc(C(=O)Nc4ccc(-c5cn6ccccc6[n+]5C)cc4)cc3)cc2)cn2ccccc21 | 2% (inactive) |
| CNC(=O)OCc1c(COC(=O)NC)c(C)n(-c2ccc(Cl)c(Cl)c2)c1C | -40% (inactive) |
| [O-]c1c2cc(-[n+]3c(-c4ccccc4)cc(-c4ccccc4)cc3-c3ccccc3)cc1COCCOCCOCCOCCOC2 | -2% (inactive) |
| C[Si](C)(C)Cc1ccccc1C(=O)O | 6% (inactive) |
